Screening results as filed in PubChem BioAssay.
Only some compounds are listed: those with a hit (about 1.4% of all), similar ones and a draw of the others.
PrPC TRFRET – cell surface PrPC inhibition, primary TR-FRET screen; TR-FRET read-out; P04156; AID 720596; 370,000 tested, 0.43% active; inhibition, % at 13.8 µM; in the data active means inhibition above about 24%; further: 0% = median of the test wells and 100% = reference compound wells
BJeLR viability – kills HRASV12-expressing BJeLR cells; BJeLR (HRASV12) viability, CellTiter-Glo ATP luminescence, 48 h; inhibition, % (concentration not given with the values); 300,000 tested, 0.17% active; in the data active means inhibition above about 50%
VHR inh abs – blocks human VHR1 dual specificity phosphatase; inhibition, % at 13.3 µM; recombinant VHR phosphatase, pNPP absorbance; P51452; AID 1654; 290,000 tested, 0.52% active; in the data active means inhibition above about 50%
Target sequence (P51452 whole entry, looked up): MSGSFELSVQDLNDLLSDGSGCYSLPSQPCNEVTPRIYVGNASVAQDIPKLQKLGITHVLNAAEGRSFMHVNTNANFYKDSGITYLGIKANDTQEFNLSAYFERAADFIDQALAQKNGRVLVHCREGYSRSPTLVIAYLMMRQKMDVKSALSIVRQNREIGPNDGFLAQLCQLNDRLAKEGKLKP
RN4220 kill – S. aureus RN4220 growth inhibition; OD600, 16 h; inhibition, % (concentration not given with the values); 330,000 tested, 0.33% active; AID 1259311; in the data active means inhibition above about 85%;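 further: plate controls were untreated cells for no effect and reference antibiotic for full effect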
Sa ugtP lethal – growth inhibition of S. aureus ugtP deletion strain; S. aureus RN4220 ugtP deletion, OD600 growth, 16 h; growth inhibition, % (no concentration beside the values); 330,000 tested, 0.54% active; AID 1259309; in the data active means growth inhibition above about 68%;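 further: plate controls were untreated wells for no effect and antibiotic for full effect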
3CLpro inhibitor – SARS-CoV 3CLpro protease inhibition; P0C6X7; recombinant SARS-CoV 3CLpro, quenched FRET peptide cleavage; inhibition, % at 6 µM; 290,000 tested, 0.14% active; AID 1706; in the data active means inhibition above about 12%
Starred values were filed as active, the others as inactive; / = no result shown.

SMILES	PrPC TRFRET	BJeLR viability	VHR inh abs	RN4220 kill	Sa ugtP lethal	3CLpro inhibitor
Cc1noc2c1C(c1ccc(N(C)C)cc1)C1=C(CC(C)(C)CC1=O)N2 (centres undefined)	-2	-5	15	3	7	-1
c1ccc(-c2nc3nonc3nc2-c2ccccc2)cc1	-36	-1	34	97*	98*	2
CCS(=O)(=O)N1Cc2ccccc2CC1C(=O)NC(C)C12CC3CC(CC(C3)C1)C2 (centres undefined)	31*	-2	2	12	-6	-5
CC(=O)c1c(C)[nH]c(C(=O)Nc2nc(-c3ccc(-c4ccccc4)cc3)cs2)c1C	5	2	8	17	-4	0
COc1cc2c(cc1OC)C1C(CC=C3CCN(C)C31)OC2O (centres undefined)	/	/	/	5	-16	/
COc1cc(C(=O)/C=C/c2cccnc2)c([N+](=O)[O-])cc1OC	-14	55*	/	/	/	/
CCN1CCSc2ccc(C(=O)NCc3ccc(OC(C)C)cc3)cc21	6	1	53*	-14	5	3
O=C(O)CP(=O)(O)c1ccc(Cl)cc1	-4	11	51*	-2	8	7
Oc1ccc(N=Nc2ccccc2C(F)(F)F)c2cccnc12	-9	29	/	96*	99*	-4
Cc1ccc(-n2c(SCC(=O)N3CC(=O)Nc4ccccc43)nc3ccccc3c2=O)cc1	7	-24	5	-10	-3	3
O=C(N/N=C/c1cccc(O)c1)c1cc(-c2ccc3c(c2)OCO3)n[nH]1	5	-4	30	/	/	-5
COc1cc(C2CC=C(C(=O)O)C(c3cccc(Cl)c3)N2S(=O)(=O)c2ccc(C)cc2)cc(OC)c1OC (centres undefined)	/	/	/	7	15	/
COc1ccc(N(C(=O)c2ccco2)C(C(=O)NC2CCCCC2)c2cccs2)cc1OC (centres undefined)	0	-5	40	-10	-6	-1
Cc1ccc(NC(=O)C2=C(c3ccccc3)S(=O)(=O)CCS2(=O)=O)cc1	12	29	11	66	100*	2
Cc1ccc2nc(-c3ccncc3)cc(C(=O)Nc3ccc(F)cc3C)c2c1	-15	0	19	-8	3	3
COc1ccc(C2CC(=O)C=C(c3ccc(Cl)c(C(F)(F)F)c3)C2)cc1OC (centres undefined)	/	/	/	-1	52	/
NC(N)=NS(=O)(=O)c1ccc(NC(=S)NC(=O)Cc2ccc(Cl)cc2)cc1	0	-2	4	4	88*	0
O=C1c2ccccc2C(=O)N1CCSc1nncs1	12	-5	12	5	6	-3
O=C1C2C(C(=O)N1N=Cc1cc([N+](=O)[O-])ccc1O)C1C=CC2C12CC2 (centres undefined)	/	/	/	93*	81	/
CCCCNC(=O)C1CC=CC2CCN(C3CC3)C(=O)C21 (centres undefined)	/	/	/	5	2	/
COc1ccccc1C(=O)N1CCN(S(=O)(=O)c2ccccc2)CC1	7	-4	57*	2	5	4
COc1ccc2ccccc2c1C=NNC(=O)c1cccc([N+](=O)[O-])c1	/	/	/	0	16	/
O=C(Nc1ccc(Cl)c(C(F)(F)F)c1)C1CC=CC2CCN(C3CCCCC3)C(=O)C21 (centres undefined)	/	/	/	-2	0	/
CC(CCC(=O)O)C1CCC2C3C(=O)CC4CC(=O)CC[C@]4(C)C3CC(=O)[C@]12C (some centres undefined)	/	/	/	1	-6	/
CCOc1ccc(C2CC=C(C(=O)O)C(c3cccc(Cl)c3)N2S(=O)(=O)c2ccc(C)cc2)cc1 (centres undefined)	/	/	/	14	26	/
SMILES	PrPC TRFRET	BJeLR viability	VHR inh abs	RN4220 kill	Sa ugtP lethal	3CLpro inhibitor
CCCSC(=S)c1c(C)[nH]n(-c2ccccc2)c1=O	8	-2	-1	91*	90*	5
N=C1C(c2nc3ccccc3c(=O)[nH]2)=C(O)CN1c1ccccc1	/	/	16	/	/	1
O=C(Nc1ccccc1)C1=CC(c2ccccc2)CC(OCc2ccc(CO)cc2)O1 (centres undefined)	/	/	/	3	3	/
CC1(C)S[C@@H]2[C@H](NC(=O)C(NC(=O)N3CCNC3=O)c3ccccc3)C(=O)N2[C@H]1C(=O)O (some centres undefined)	0	-10	-1	100*	100*	-1
Cc1ccccc1N(C(=O)Cc1ccsc1)C(C(=O)NC1CCCCC1)c1ccc(F)cc1 (centres undefined)	-2	-1	56*	6	4	-1
CCOc1ccc(N(CC(=O)Nc2ccccc2Cl)S(C)(=O)=O)cc1	3	6	59*	6	2	1
COc1cc(NC(=O)c2ccc(NS(=O)(=O)c3c(C)noc3C)cc2)cc(OC)c1	-3	-18	11	1	3	7
O=C(Nc1c(C(=O)C2CC2)oc2ccccc12)c1ccc(Cl)cc1	-4	-12	51*	6	-4	-5
COC(=O)c1ccccc1NC(=O)N1c2ccccc2Sc2ccccc21	-10	-19	-1	-8	94*	5
Cn1c(SCC(=O)Nc2ccc(NC(=O)c3ccccc3)cc2)nnc1-c1ccncc1	5	-1	52*	6	2	-1
CCOC1OC(C(=O)Nc2ccccc2)=CC(c2coc3ccccc3c2=O)C1CCCO (centres undefined)	/	/	/	7	8	/
O=C(NC(Cc1ccccc1)C(=O)OCc1ccccc1)c1nc[nH]c1C(=O)N1CCc2ccccc2C1 (centres undefined)	/	/	/	3	-11	/
CCN(CC)c1ccc(/C=N/Nc2nc3ccccc3[nH]2)cc1	37*	19	4	/	/	0
CCCOc1ccc(C(=O)NC(=S)N2CCN(c3cc4c(cc3F)c(=O)c(C(=O)O)cn4CC)CC2)cc1	10	8	-4	44	96*	-3
O=C1NC(=S)S/C1=C\c1cc(Cl)ccc1Cl	5	/	/	100*	100*	/
CCn1c(=N)n(CC(=O)C(C)(C)C)c2ccccc21	-2	-8	-11	5	11	4
CCOC(=O)c1ccc2nc(NC(=O)c3ccco3)sc2c1	-4	11	4	-2	-8	0
O=C(NCCN1CCCCC1)Nc1ccc(Cl)cc1	-3	7	57*	4	12	-1
Cc1cc(C(=O)N/N=C/c2ccc(-c3cccc(Cl)c3Cl)o2)n[nH]1	-5	-7	51*	/	/	-2
S=C(NN=Cc1ccccc1Cl)Nc1cccc(Cl)c1Cl	/	/	/	-8	99*	/
O=C(CC1CC=CCCC(Cc2ccc(F)cc2)C(=O)OC(c2ccccc2)CNC1=O)NC(CO)Cc1ccccc1 (centres undefined)	/	/	/	7	-1	/
CC(C)CCN1C(=O)c2ccc(-c3nc4ccccc4c(=O)o3)cc2C1=O	6	-2	50*	4	6	-2
Cc1cccc(C(=O)N[C@H](C(=O)Nc2ncc(C)s2)C(C)C)c1	41*	13	-22	-1	8	4
O=C(Nc1cc(C(F)(F)F)ccc1N1CCOCC1)c1ccc(F)cc1	6	1	12	-20	-6	-1
CCN(CC)S(=O)(=O)c1ccc(NC(=S)NC(=O)CC(C)C)cc1	7	0	-17	-2	89*	5
CCOC(=O)C1=C(C)OC(N)=C(C#N)C12C(=O)N(C)c1ccccc12 (centres undefined)	1	-4	15	91*	74	-5
COc1ccc(N(C(=O)CCl)C(C(=O)NC2CCCCC2)c2cccnc2)cc1 (centres undefined)	-1	81*	4	9	-2	21*
COc1ccc(/C=C/C(=O)c2c(O)n(CCC3=CCCCC3)c(=O)[nH]c2=O)cc1	4	-14	26	89*	92*	5
